# Source: PubChem
# In the library only some 1.6% were active in any assay of this set; here they are far more common.
# KCNQ2 pot = enhances the rat KCNQ2 potassium channel | O88943 | CHO-K1 KCNQ2, FluxOR thallium flux fluorescence; hits give high values | B-score at 10 µM | hit rate 0.54% among 310,000;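 active means fluorescence ratio B-score at least 3 SD of library B-scores, with initial fluorescence B-score within 3 of them, cut at about 5.3 in these data; same plate scores as AID 2156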;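 further: B-score of peak minus minimum over baseline fluorescence ratio after K+ and Tl+ stimulus; positive B-score means potentiation of KCNQ2 with more thallium influx and brighter signal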
# KCNQ2 inh = blocks the rat KCNQ2 potassium channel. O88943. B-score at 10 µM. AID 2156. hit rate 1.1% among 310,000. CHO-K1 KCNQ2, FluxOR thallium flux, 20 min; hits give low values;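 active means fluorescence ratio B-score at most minus 3 library SDs, with starting brightness B-score within 2 library SDs, cut at about -5.5 in these data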
# Kir21 conf inh = confirmation of mouse Kir2.1 potassium channel inhibitors. shares compounds with KCNQ2 pot. Kir2.1-expressing cells, FluxOR thallium flux fluorescence; hits give low values. Tl flux remaining, % of negative control (hits give low values), % at 10 µM. hit rate 41% among 2,300;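 active means Primary-screen hit whose thallium flux fell at least 3 control SD below untreated wells in both duplicates, with normal baseline fluorescence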;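 further: 0% = blank wells without stimulus and 100% = stimulated no-compound controls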
# Target sequence (P35561 whole entry, looked up): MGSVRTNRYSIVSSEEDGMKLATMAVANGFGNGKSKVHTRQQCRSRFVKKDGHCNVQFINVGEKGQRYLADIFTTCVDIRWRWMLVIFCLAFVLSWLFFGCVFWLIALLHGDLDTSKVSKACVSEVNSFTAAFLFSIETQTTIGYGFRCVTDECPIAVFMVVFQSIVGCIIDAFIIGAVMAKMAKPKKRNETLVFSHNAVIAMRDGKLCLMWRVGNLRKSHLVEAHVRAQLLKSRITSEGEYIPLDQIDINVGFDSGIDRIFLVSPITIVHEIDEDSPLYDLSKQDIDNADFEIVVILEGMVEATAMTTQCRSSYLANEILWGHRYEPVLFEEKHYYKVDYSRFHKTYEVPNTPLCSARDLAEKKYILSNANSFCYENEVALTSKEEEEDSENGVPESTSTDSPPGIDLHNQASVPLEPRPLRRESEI
# HEK293 Tl flux = parental HEK293 activity in Kir2.1 inhibitor counter-screen; shares compounds with KCNQ2 pot; parental HEK293 cells, FluxOR thallium flux fluorescence; 0% = unstimulated blank wells; FluxOR signal as % of negative control (100 = no effect), % at 10 µM; hit rate 19% among 2,300; AID 2105;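 active means dye signal at least 3 control SD above or below untreated wells in both duplicates, raw fluorescence within 3, either direction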;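 further: percent is based on the flux ratio of peak minus minimum fluorescence over baseline F0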
# CHO-K1 ctr = alters thallium flux in parental CHO-K1 cells, KCNQ2 counter-screen; hit rate 43% among 1,200; FluxOR thallium flux fluorescence; zero = vehicle mean+3SD, 100% = vehicle-minus-blank window; shares compounds with KCNQ2 pot; activity increase over 3SD of controls, % at 10 µM; AID 2282;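 active means signal rise of at least 3 SD above the untreated control mean, in both duplicate wells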;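 further: counter screen of KCNQ2 potentiator hits so any rise reflects channel-independent effects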
# KCNQ1 pot spec = tests whether KCNQ2 potentiators also act on human KCNQ1; CHO KCNQ1 stable, FluxOR thallium flux fluorescence; beyond 3SD, as % of vehicle-control signal; activation over 3SD threshold, % at 10 µM; shares compounds with KCNQ2 pot; hit rate 28% among 1,200;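 active means fluorescence ratio rise of at least 3 SD of vehicle wells above their mean, in both replicate wells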;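 further: 0% = vehicle mean plus 3 SD and 100% = vehicle minus unstimulated blank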
# KCNQ2 pot confirm = rat KCNQ2 channel potentiator confirmation; shares compounds with KCNQ2 pot; CHO-KCNQ2 cells, FluxOR thallium flux fluorescence; potentiation, less the hit threshold, % at 10 µM; hit rate 68% among 1,200; AID 2287;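 active means fluorescence ratio rising 3 SD or more over the vehicle control mean in both replicates, plus primary screen hit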;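 further: peak minus minimum thallium fluorescence divided by baseline after K/Tl stimulus; 0% = vehicle mean plus 3 SD and 100% = vehicle minus unstimulated blank difference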
# Kir21 spec = tests whether KCNQ2 potentiators also affect mouse Kir2.1 | activity over 3SD threshold, % at 10 µM | shares compounds with KCNQ2 pot | HEK293 Kir2.1, FluxOR thallium flux fluorescence | hit rate 2% among 1,200;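 active means fluorescence ratio rise of at least 3 SD above the vehicle-control mean, seen in both replicates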;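 further: 0% = vehicle mean plus 3 SD and 100% = vehicle minus no-stimulus blank window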
# KCNQ2 W236L pot = rat KCNQ2 W236L mutant potentiation by KCNQ2 potentiators; shares compounds with KCNQ2 pot; CHO KCNQ2-W236L, automated patch clamp current; current increase over 3SD of negative controls (%), hits give high values, % at 25 µM; hit rate 10% among 940; AID 2558;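 active means current increase at least 3 SD of the untreated controls above them in both duplicate recordings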
# * hit, by the source's call; i = inactive; . = no result shown.
SMILES,KCNQ2 pot,KCNQ2 inh,Kir21 conf inh,HEK293 Tl flux,others
Nc1nonc1-n1nnc(C(=O)N/N=C/c2cccc(F)c2)c1CN1CCCCCC1,1.02,i,.,.,
COc1cc(CNCCO)cc(Cl)c1OCc1ccccc1Cl,.,i,.,.,
COc1cc2c(cc1OC)CN(c1ccc(-c3ccccc3OC)nn1)CC2,.,i,.,.,
Cc1ccccc1OCc1nnc(SCC(=O)N2CCc3ccccc32)n1C,2.02,i,.,.,
O=C1NC2(CCCCO2)CO1 (stereo not drawn),0.06,i,.,.,
Cc1ccc(SCc2nc3ncccn3c2Br)cc1,0.79,i,.,.,
CC1(C)CC(NS(=O)(=O)c2ccc(S(N)(=O)=O)cc2)CC(C)(C)N1,.,i,.,.,
CCN(c1ccccc1)S(=O)(=O)c1ccc(F)c(C(=O)O)c1,1.67,i,.,.,
CCOC(=O)CNC(=O)C12CC3CC(CC(C3)C1)C2,0.43,i,.,.,
CC(C)CCC(CCNCc1ccccn1)c1ccc(Cl)cc1 (stereo not drawn),0.09,i,35.5%*,i,
O=C(COc1ccccc1)Nc1cc(C(F)(F)F)ccc1N1CCCC1,.,i,.,.,
CSCCC(NC(=O)c1ccccc1Br)C(=O)NCC1CCCCC1 (stereo not drawn),.,i,.,.,
COc1ccccc1CCNCc1ccc(OC)c(OCc2ccccc2)c1,.,i,i,i,
O=c1[nH]c(Nc2ccc3c(c2)OCCO3)nnc1Cc1ccccc1,0.98,i,.,.,
COC(=O)c1c2c(nc3ccccc13)CCC2,0.42,i,.,.,
O=C(CCNS(=O)(=O)c1ccccc1)OCC(=O)c1ccc[nH]1,.,i,.,.,
CC(C)n1cc(NC(=O)c2cc(-c3ccccc3)on2)cn1,12.1*,i,i,214.0%*,CHO-K1 ctr=13.7*;KCNQ1 pot spec=-11.2;KCNQ2 pot confirm=11.2*;Kir21 spec=-15.2;KCNQ2 W236L pot=i
COc1ccc(CN2CCNC(=O)C2CC(=O)N(C)CCCN2CCOCC2)cc1C (stereo not drawn),.,i,.,.,
CCc1ccc(CNC(=O)C2CCN(S(=O)(=O)N3CCC(C)CC3)CC2)cc1,6.89*,i,i,i,CHO-K1 ctr=-13.7;KCNQ1 pot spec=-6.7;KCNQ2 pot confirm=-7.5;Kir21 spec=-27.8
CC1CC(C)CN(CC(O)COCc2ccccc2F)C1 (stereo not drawn),1.39,i,.,.,
COc1ccccc1CN=C1Nc2ccccc2CS1,.,i,58.5%*,i,
COc1ccc(NC(=O)CSCC(=O)Nc2cc(Cl)ccc2N2CCCC2)cc1,7.13*,i,i,i,CHO-K1 ctr=-6.6;KCNQ1 pot spec=66.1*;KCNQ2 pot confirm=6.3*;Kir21 spec=-44.4;KCNQ2 W236L pot=i
Cc1ccc(SCC(=O)OCC(=O)N(C)CC(=O)Nc2ccc(F)cc2)cc1C,7.03*,i,i,i,CHO-K1 ctr=10.4*;KCNQ1 pot spec=1.0*;KCNQ2 pot confirm=-2.0;Kir21 spec=-34.9;KCNQ2 W236L pot=i
S=c1[nH]cnc2scc(-c3ccc(Br)cc3)c12,5.61*,i,i,194.0%*,CHO-K1 ctr=-3.2;KCNQ1 pot spec=-17.2;KCNQ2 pot confirm=-4.6;Kir21 spec=-20.3;KCNQ2 W236L pot=i
N#CC1=C(SCc2ccccc2)NC(=O)CC1c1ccccc1 (stereo not drawn),.,i,41.0%*,i,
OC(COc1ccc(Cl)cc1)CN1CCC(Cc2ccccc2)CC1 (stereo not drawn),.,i,.,.,
COc1cccc(OCc2cc(C(=O)NCCN3CCCCC3CO)no2)c1 (stereo not drawn),0.27,i,.,.,
NS(=O)(=O)c1cccc(NC(=O)c2cccc(Oc3ccccc3)c2)c1,.,i,.,.,
N#C/C(=N\Nc1cccc(C(F)(F)F)c1)C(=O)c1csc(-c2cccnc2)n1,6.38*,i,i,69.5%*,CHO-K1 ctr=18.7*;KCNQ1 pot spec=-1.9;KCNQ2 pot confirm=-3.8;Kir21 spec=-35.6
